# Data reported in PubChem BioAssay (NCATS).
# Where “and” joins values, the source holds several entries; their conditions need not be identical. Equal values may be shown once. Records with an inconclusive call do not appear. Entries that show only a call come without a potency. Calls of active or inactive are those of the source. Unless noted, calls come from the whole dose curve; as a rule, active = well fitted curve in the direction sought with a large enough effect; inconclusive = small, poorly fitted or top-dose-only effect, or another doubt; inactive = no such curve, though single readings can be large; an effect the other way counts as inactive or inconclusive.
# Assays:
# [1] = Validation of Assay for Modulators of Lamin A Splicing (AID 1459; active = well fitted curve in the direction sought with a large enough effect in the signal ratio; the % refers to the signal ratio;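 note: cells exposed to compound for two days before reading; ratio rise marks activators and ratio drop marks inhibitors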)
# In short: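 HeLa S3 lamin A-EGFP/DsRed2 stable clone, 600 cells/well, Opti-MEM 2% FBS; compounds by pin tool; 48 hrs, 37 °C/5% CO2; Acumen 488 nm scan, objects 10-100 um; GFP/RFP intensity ratio.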
# [2] = qHTS Assay for Lipid Storage Modulators (AID 1519; calls by dose curve); settings: Drosophila S3 cells, BODIPY lipid droplet/cell ratio, laser cytometry, cells loaded with oleic acid
# In short: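 Cells seeded at 5,000 per well were treated with compounds over a concentration series and loaded with oleic acid (400 uM, as added). Lipid droplet fluorescence (488 nm excitation, 500-530 nm channel) was read by laser-scanning cytometry and normalized to 20 uM Triacsin C.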
# [3] = biological target: DNA repair nuclease/redox regulator APEX1 (Homo sapiens) (UniProt P27695); assay: qHTS Validation Assay for Inhibitors of the Human Apurinic/apyrimidinic Endonuclease 1 (APE1) (AID 1705;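 note: TAMRA fluorescence gain over two minutes as APE1 cuts a quenched THF abasic duplex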)
# DNA repair nuclease/redox regulator APEX1 (Homo sapiens), sequence (P27695 whole entry, looked up): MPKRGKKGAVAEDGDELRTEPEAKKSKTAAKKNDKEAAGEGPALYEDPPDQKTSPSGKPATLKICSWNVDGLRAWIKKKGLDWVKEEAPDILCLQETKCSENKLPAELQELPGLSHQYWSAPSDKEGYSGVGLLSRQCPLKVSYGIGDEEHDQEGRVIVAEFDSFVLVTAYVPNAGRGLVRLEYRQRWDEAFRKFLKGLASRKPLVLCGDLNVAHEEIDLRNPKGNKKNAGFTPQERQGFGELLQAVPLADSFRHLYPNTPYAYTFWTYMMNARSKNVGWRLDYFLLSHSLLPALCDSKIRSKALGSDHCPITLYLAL
# In short: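 qHTS, 1536-well. APE1 + cpd 15 min RT → 50 nM TAMRA/BHQ-2 THF-abasic dsDNA substrate → kinetic fluorescence, 3 reads/60 s; delta(read3−read1) = reaction progress. No-enzyme buffer = negative control.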
# [4] = Counterscreen for APE1 Inhibitors: Fluorescent Dye Displacement Validation Assay (AID 1707)
# In short: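 Loss of Thiazole Orange fluorescence marks promiscuous DNA binders. The dye (250 nM) is mixed with 50 nM abasic-site dsDNA in pH7.5 Tris buffer containing MgCl2, then compounds are added and emission is read once.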
# [5] = biological target: Endonuclease 4 (Escherichia coli (strain K12)) (UniProt P0A6C1); assay: Counterscreen for APE1 Inhibitors: qHTS Validation Assay for Inhibitors of Endonuclease IV (AID 1708)
# In short: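 Enzyme (2 nM) + compound, 15 min RT; add 50 nM TAMRA/BHQ-2 THF-site dsDNA; kinetic read ex525/em598, 3 reads/60 s; activity = read 3 − read 1. Buffer Tris pH 7.5, 50 mM NaCl, 2 mM MgCl2, DTT, Tween-20.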
# [6] = qHTS for differential inhibitors of proliferation of Plasmodium falciparum line Dd2 (AID 1882); settings: Potency: Plasmodium falciparum Dd2 proliferation inhibition; note: nearly all actives have a fitted effect of over 65% in size; note: potency is the fitted concentration of half-maximal effect
# In short: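 SYBR Green DNA fluorescence (ex 485, em 535 nm) after overnight lysis quantifies parasite growth; compound exposure lasted 72 h at 37 C on infected red cells at 2.5% hematocrit, 0.3% parasitemia (final). Artemisinin 0.29 uM and vehicle wells define normalization.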
# [7] = biological target: ATP-dependent DNA helicase Q1 (Homo sapiens) (UniProt P46063); assay: qHTS Validation Assay for Inhibitors of RecQ-Like Dna Helicase 1 (RECQ1) (AID 2353)
# ATP-dependent DNA helicase Q1 (Homo sapiens), sequence (P46063 whole entry, looked up): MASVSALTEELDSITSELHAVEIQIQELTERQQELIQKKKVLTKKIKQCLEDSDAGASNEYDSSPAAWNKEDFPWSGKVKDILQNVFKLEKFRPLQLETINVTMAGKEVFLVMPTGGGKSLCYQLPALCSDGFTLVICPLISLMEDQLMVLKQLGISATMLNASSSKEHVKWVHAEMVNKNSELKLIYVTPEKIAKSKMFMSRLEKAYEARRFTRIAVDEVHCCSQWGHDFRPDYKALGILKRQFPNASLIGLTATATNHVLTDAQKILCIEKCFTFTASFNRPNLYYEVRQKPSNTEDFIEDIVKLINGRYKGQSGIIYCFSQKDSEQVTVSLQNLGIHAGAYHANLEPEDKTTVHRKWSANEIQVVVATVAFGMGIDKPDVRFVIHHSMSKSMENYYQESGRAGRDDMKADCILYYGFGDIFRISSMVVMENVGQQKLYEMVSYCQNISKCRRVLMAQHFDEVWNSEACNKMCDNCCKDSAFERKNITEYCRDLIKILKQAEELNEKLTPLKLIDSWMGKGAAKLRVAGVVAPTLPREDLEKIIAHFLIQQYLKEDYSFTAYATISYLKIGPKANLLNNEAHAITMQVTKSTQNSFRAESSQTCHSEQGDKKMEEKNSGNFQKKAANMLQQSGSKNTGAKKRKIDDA
# In short: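 RECQ1T1 50 nM; forked duplex (20 bp + 30-nt ss tails) 200 nM, ATP 2 mM final; pH 8.0, 2 mM MgCl2, 2.5 ug/ml poly(dI-dC); 15 min compound preincubation; discontinuous kinetic read over 2 h at RT.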
# [8] = Validation screen for small molecules that induce DNA re-replication in MCF 10A normal breast cells (AID 463097); note: nearly all actives have a fitted effect of over 60% in size
# In short: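 Image-based qHTS: normal breast cells are incubated with compound for 48 hr, stained with Hoechst, and scanned for total nuclear fluorescence. Compounds raising the fraction of nuclei with elevated DNA content count as re-replication inducers.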
# [9] = Quantitative high throughput screen for delayed death inhibitors of the malarial parasite plastid, 48 hour incubation (AID 488752); note: nearly all actives have a fitted effect of over 65% in size
# In short: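 One-generation (48 h) growth assay: a decrease in luciferase signal from an integrated reporter in P. falciparum-infected red cells (0.1% parasitemia, 2% hematocrit) after compound exposure at 37 C indicates parasite inhibition.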
# [10] = biological target: M-phase phosphoprotein 8 (Homo sapiens) (UniProt Q99549); assay: qHTS Validation Assay for Inhibitors for MPP8 Chromodomain Interactions with Methylated Histone Tails (AID 488949);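 note: 50 nM MPP8 with 50 nM peptide preformed then compounds added for 30 min; AlphaScreen signal from MPP8 chromodomain bound to biotinylated H3K9me3 peptide; top concentration of the series differs between compounds; nearly all actives have a fitted effect of over 55% in size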
# M-phase phosphoprotein 8 (Homo sapiens), sequence (Q99549 whole entry, looked up): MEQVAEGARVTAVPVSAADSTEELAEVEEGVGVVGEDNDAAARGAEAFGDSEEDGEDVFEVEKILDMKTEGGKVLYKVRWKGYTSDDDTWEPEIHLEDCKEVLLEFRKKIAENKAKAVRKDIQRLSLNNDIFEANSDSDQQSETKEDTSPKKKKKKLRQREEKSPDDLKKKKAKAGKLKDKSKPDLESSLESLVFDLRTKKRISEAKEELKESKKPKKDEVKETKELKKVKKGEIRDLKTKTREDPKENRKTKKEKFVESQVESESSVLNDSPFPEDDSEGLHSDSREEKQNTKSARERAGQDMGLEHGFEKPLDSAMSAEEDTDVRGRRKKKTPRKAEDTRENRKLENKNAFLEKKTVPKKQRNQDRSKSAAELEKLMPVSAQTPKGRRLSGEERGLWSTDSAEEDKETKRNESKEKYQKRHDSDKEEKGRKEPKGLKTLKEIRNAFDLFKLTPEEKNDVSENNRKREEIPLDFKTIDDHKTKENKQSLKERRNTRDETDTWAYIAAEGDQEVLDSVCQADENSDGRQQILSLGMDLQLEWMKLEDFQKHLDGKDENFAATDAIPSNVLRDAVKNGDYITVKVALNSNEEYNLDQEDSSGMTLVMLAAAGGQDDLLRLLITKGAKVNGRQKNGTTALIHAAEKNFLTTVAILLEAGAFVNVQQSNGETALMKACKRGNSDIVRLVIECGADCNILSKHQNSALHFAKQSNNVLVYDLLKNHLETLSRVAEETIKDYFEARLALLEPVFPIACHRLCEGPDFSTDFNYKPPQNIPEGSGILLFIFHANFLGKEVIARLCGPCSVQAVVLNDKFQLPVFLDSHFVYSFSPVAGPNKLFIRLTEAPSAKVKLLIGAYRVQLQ
# In short: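 50 nM MPP8 + 50 nM b-H3K9me3 peptide, PBS pH 7.4/0.01% Tween-20, 30 min RT; + cpd 30 min RT; + AlphaScreen donor/Ni-chelate acceptor beads 10 ug/mL final, 30 min dark; luminescence read.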
# [11] = biological target: Transient receptor potential cation channel subfamily V member 1 (Homo sapiens) (UniProt Q8NER1); assay: HTS Assay for Compounds that Act as Enhancers of the Vanilloid Receptor 1 (AID 488979)
# Transient receptor potential cation channel subfamily V member 1 (Homo sapiens), sequence (Q8NER1 whole entry, looked up): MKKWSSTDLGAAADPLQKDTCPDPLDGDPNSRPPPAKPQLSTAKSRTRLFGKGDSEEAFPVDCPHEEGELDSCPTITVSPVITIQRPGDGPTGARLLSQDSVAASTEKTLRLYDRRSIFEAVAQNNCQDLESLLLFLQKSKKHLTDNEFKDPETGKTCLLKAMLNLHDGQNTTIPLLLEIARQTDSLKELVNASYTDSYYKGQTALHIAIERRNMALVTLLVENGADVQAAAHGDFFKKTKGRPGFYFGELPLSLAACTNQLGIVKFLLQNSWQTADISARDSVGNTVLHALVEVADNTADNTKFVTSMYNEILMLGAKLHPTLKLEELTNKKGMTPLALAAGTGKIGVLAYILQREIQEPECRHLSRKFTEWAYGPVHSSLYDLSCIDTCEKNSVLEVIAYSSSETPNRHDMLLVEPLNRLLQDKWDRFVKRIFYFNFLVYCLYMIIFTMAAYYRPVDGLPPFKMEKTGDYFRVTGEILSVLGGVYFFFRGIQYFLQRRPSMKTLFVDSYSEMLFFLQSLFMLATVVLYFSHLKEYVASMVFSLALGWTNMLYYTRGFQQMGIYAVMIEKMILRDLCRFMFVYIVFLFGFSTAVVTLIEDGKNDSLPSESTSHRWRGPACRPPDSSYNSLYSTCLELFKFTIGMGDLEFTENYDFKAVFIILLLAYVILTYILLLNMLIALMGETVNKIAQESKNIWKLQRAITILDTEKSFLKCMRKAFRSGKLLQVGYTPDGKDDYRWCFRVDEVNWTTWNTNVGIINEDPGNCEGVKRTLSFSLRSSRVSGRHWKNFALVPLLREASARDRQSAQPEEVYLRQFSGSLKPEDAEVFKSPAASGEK
# In short: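 TRPV1-expressing cells loaded with Fluo-8 calcium dye; compounds added and calcium influx read kinetically for 3 min (agonist phase), then capsaicin at EC20 added and read 2 min more for enhancement. Fluorescence ex 480/em 520 nm.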
# [12] = biological target: Galactokinase (Homo sapiens) (UniProt P51570); assay: qHTS Validation Assay for Inhibitors of Human Galactokinase (GALK) (AID 493189)
# Galactokinase (Homo sapiens), sequence (P51570 whole entry, looked up): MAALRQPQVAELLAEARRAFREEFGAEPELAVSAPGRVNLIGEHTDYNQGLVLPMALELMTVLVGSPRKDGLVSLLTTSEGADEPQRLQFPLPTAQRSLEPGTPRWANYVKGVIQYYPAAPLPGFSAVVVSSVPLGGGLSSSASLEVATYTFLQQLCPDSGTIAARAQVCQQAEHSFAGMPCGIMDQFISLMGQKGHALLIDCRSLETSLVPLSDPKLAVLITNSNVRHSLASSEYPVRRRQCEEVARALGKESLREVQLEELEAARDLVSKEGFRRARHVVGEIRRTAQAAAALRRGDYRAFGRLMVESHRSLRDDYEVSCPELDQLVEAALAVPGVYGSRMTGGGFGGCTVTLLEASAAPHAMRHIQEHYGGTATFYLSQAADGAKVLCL
# In short: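 5 nM GALK / 100 uM galactose / 35 uM ATP, 20 mM HEPES pH8.0, 5 mM MgCl2, 60 mM NaCl, 1 mM DTT, 0.01% BSA (final). RT 1 h; Kinase-Glo Plus luminescence.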
# [13] = Validation screen for small molecules that induce DNA re-replication in SW480 colon adenocarcinoma cells (AID 504364)
# In short: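 Image-based DNA content read-out: Hoechst stain 40 min, total nuclear fluorescence intensity (ex 405 nm, em 500-530 nm) after 48 h compound exposure of 250 SW480 cells/well at 37 C, 5% CO2, versus DMSO vehicle.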
# [14] = Primary qHTS for inhibitors of nuclear receptor binding SET domain protein 2 (NSD2) in an isogenic RCH-ACV NSD2 p.E1099K mutant (9B) (AID 1645876); note: potency is the fitted concentration of half-maximal effect; nearly all actives have a fitted effect of over 70% in size
# [15] = biological target: Glutathione peroxidase 1 (Homo sapiens) (UniProt P07203); assay: Primary qHTS Assay for Inhibitors of Recombinant Selenoprotein Glutathione Peroxidase 1 (GPX1) (AID 1845191); note: nearly all actives have a fitted effect of over 65% in size
# Glutathione peroxidase 1 (Homo sapiens), sequence (P07203 whole entry, looked up): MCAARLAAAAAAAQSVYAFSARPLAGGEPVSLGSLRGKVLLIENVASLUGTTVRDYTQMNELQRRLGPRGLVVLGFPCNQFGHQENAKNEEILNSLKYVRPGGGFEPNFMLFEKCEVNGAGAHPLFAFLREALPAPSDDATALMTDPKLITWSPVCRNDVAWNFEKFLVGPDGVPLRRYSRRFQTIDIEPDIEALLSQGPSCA
# In short: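 GPX1 10 nM, GR 100 nM, GSH 1 mM, NADPH 0.5 mM, CHP 0.5 mM (final). 30-min cpd preincubation, RT. Ex340/Em450 read t=0, t=15 min.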
# [16] = biological target: Phospholipid hydroperoxide glutathione peroxidase GPX4 (Homo sapiens) (UniProt P36969); assay: Primary qHTS Assay for Inhibitors of Recombinant Selenoprotein Glutathione Peroxidase 4 (GPX4) (AID 1845192); settings: outcome: dose series up to 50 µM unless noted; note: nearly all actives have a fitted effect of over 65% in size
# Phospholipid hydroperoxide glutathione peroxidase GPX4 (Homo sapiens), sequence (P36969 whole entry, looked up): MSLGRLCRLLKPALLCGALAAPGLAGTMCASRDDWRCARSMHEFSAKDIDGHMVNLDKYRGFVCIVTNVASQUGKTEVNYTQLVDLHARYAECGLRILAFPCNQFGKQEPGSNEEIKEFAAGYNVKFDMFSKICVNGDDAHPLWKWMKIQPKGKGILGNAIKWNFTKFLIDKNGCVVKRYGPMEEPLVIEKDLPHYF
# In short: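 qHTS, GR-coupled: GPX4 200 nM + cpd 30 min RT → GSH 1 mM, NADPH 0.5 mM, GR 100 nM → CHP 0.5 mM start; fluor 340/450 at t0 and t15 min; no-enzyme wells as control.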
# [17] = qHTS drug screen for cell cycle checkpoint inhibitors in PARPi-resistant BRCA-mutant ovarian cancer cell lines. (AID 1963452; calls by dose curve); settings: PEO1/OlaR viability, CellTiter-Glo luminescence, 96 h, stronger effect = lower value
# In short: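 PEO1, PEO4 and PEO1/OlaR ovarian cancer cells, 600 per well, exposed 96 h at 37C to a dilution series. Viability read by CellTiter-Glo luminescence, normalized to DMSO and empty wells; activity summarized as Z-AUC.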
# [18] = qHTS assay to identify inhibitors of the type 1 interferon - major histocompatibility complex class I in skeletal muscle: Counter screen cell viability and HiBit confirmation (AID 1347412); settings: iHSKM muscle cells + IFN-b, HiBiT or CellTiter-Glo, 24 h; for activity change, negative = inhibition: at 45.9 µM (top of the series); note: potency is the fitted concentration of half-maximal effect; for all read-outs here: nearly all actives have a fitted effect of over 60% in size
# In short: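 Luminescence read-out: Nano-Glo HiBiT lytic signal from C-terminally HiBiT-tagged HLA-B in CRISPR-edited human myoblasts, plus CellTiter Glo ATP as viability counter screen. IFN-beta 4.0 ng/ml; 24 hrs treatment at 37 C, 5% CO2.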
# [19] = Primary qHTS for inhibitors of nuclear receptor binding SET domain protein 2 (NSD2) in an RCH-ACV wild type WT cells (2C) (AID 1645877); note: potency is the fitted concentration of half-maximal effect; nearly all actives have a fitted effect of over 70% in size
# [20] = measured here: cell count channel max response
# [21] = measured here: lipid channel max response
# [22] = measured here: PEO1 parental Z-AUC
smiles,measurement,setting,value
NCCC(=O)NCCc1cnc[nH]1,outcome,[1],inactive
same,"activity change, negative = inhibition",[2]; at 25.7 µM (top of the series),1.3% (inactive)
same,max response,[2]; [20],9.26%
same,max response,[2]; [21],15.5%
same,Potency,[3],inactive
same,Potency,[4],inactive
same,outcome,[5],inactive
same,Potency,[6],inactive
same,Potency,[7],inactive
same,outcome,[8],inactive
same,Potency,[9],inactive
same,Potency,[10],inactive
same,outcome,[11],inactive
same,outcome,[12],inactive
same,outcome,[13],inactive
CN=C(N)NCCCC(N)C(=O)O (stereo not drawn),outcome,[1],inactive
same,"activity change, negative = inhibition",[2]; at 57.5 µM (top of the series),0.52% (inactive)
same,max response,[2]; [20],-20%
same,max response,[2]; [21],-19.4%
same,Potency,[3],inactive
same,Potency,[4],inactive
same,outcome,[5],inactive
same,Potency,[6],inactive
same,Potency,[7],inactive
same,outcome,[8],inactive
same,Potency,[9],inactive
same,Potency,[10],inactive
same,outcome,[11],inactive
same,outcome,[12],inactive
same,outcome,[13],inactive
C=C1/C(=C\C=C2/CCC[C@]3(C)[C@@H]([C@H](C)CCCC(C)(C)O)CC[C@@H]23)C[C@@H](O)C[C@@H]1O,Potency,[14],20.9 µM (active) and 18.6 µM (active)
same,Potency,[15],inactive
same,Potency,[16],inactive
same,Z-AUC,[17],0.612 (inactive) and 1.13 (inactive)
same,Z-AUC,[17]; [22],0.475 and 0.837
same,Z-AUC,[17]; measured here: PEO4 Z-AUC,0.77 and 1.19
same,"activity change, negative = inhibition",[18]; HiBiT,-12.1% (inactive)
same,"activity change, negative = inhibition",[18]; Viability,-5.56% (inactive)
N#CCC1(n2cc(-c3ncnc4[nH]ccc34)cn2)CN(C2CCN(C(=O)c3ccnc(C(F)(F)F)c3F)CC2)C1,Potency,[19],18.6 µM (active)
same,Z-AUC,[17],-0.205 (inactive)
same,Z-AUC,[17]; [22],-0.513
same,Z-AUC,[17]; measured here: PEO4 Z-AUC,-0.617
same,Potency,[18]; HiBiT,1.57 µM (active)
same,"activity change, negative = inhibition",[18]; Viability,14.7% (inactive)
C=CCN(/C=C1\C(=O)O[C@@H](COC)[C@]2(C)C1=C(O)C(=O)C1=C2[C@@H](OC(C)=O)C[C@]2(C)C(=O)CC[C@H]12)CC=C,Potency,[14],10.5 µM (active)
same,Potency,[19],8.33 µM (active)
same,Potency,[15],inactive
same,Z-AUC,[17],-0.265 (inactive)
same,Z-AUC,[17]; [22],0.0227
same,Z-AUC,[17]; measured here: PEO4 Z-AUC,0.306
same,"activity change, negative = inhibition",[18]; HiBiT,-5.45% (inactive)
COc1c2c(nc3ccccc13)OC(C(C)(O)CO)C2 (stereo not drawn),outcome,[1],inactive
same,"activity change, negative = inhibition",[2]; at 57.5 µM (top of the series),1.22% (inactive)
same,max response,[2]; [20],-18%
same,max response,[2]; [21],-12.2%
same,Potency,[3],inactive
same,Potency,[4],inactive
same,outcome,[5],inactive
same,Potency,[6],inactive
same,Potency,[7],inactive
same,outcome,[8],inactive
same,Potency,[9],inactive
same,Potency,[10],inactive
same,outcome,[11],inactive
same,outcome,[12],inactive
same,outcome,[13],inactive
N=C(N)SCCc1cccc(CCSC(=N)N)c1,outcome,[1],inactive
same,"activity change, negative = inhibition",[2]; at 57.5 µM (top of the series),1.43% (inactive)
same,max response,[2]; [20],-17.4%
same,max response,[2]; [21],-13.1%
same,Potency,[3],inactive
same,Potency,[4],inactive
same,outcome,[5],inactive
same,Potency,[6],7.08 µM (active)
same,Potency,[7],inactive
same,outcome,[8],inactive
same,Potency,[10],inactive
same,outcome,[11],inactive
same,outcome,[12],inactive
same,outcome,[13],inactive
OC[C@H]1O[C@@H](n2cnc3c(NCCc4ccccc4)ncnc32)[C@H](O)[C@H]1O,outcome,[1],inactive
same,"activity change, negative = inhibition",[2]; at 57.5 µM (top of the series),-0.874% (inactive)
same,max response,[2]; [20],-25.2%
same,max response,[2]; [21],-26.1%
same,Potency,[3],inactive
same,Potency,[4],inactive
same,outcome,[5],inactive
same,Potency,[6],inactive
same,Potency,[7],inactive
same,outcome,[8],inactive
same,Potency,[9],inactive
same,Potency,[10],inactive
same,outcome,[11],inactive
same,outcome,[12],inactive
same,outcome,[13],inactive
C[C@H](NC(=O)/C(C#N)=C/c1cccc(Br)n1)c1ccccc1,Potency,[14],14.8 µM (active)
same,Potency,[19],14.8 µM (active)
same,Potency,[16],inactive
same,Z-AUC,[17],0.178 (inactive)
same,Z-AUC,[17]; [22],-0.139
same,Z-AUC,[17]; measured here: PEO4 Z-AUC,-0.487
same,Potency,[18]; HiBiT,7.01 µM (active)
same,"activity change, negative = inhibition",[18]; Viability,17% (inactive)
